For this assay, the target named is T1, Methionyl-tRNA synthetase, putative (Leishmania donovani (strain BPK282A1)) (UniProt E9BF75).
T1 sequence (whole entry): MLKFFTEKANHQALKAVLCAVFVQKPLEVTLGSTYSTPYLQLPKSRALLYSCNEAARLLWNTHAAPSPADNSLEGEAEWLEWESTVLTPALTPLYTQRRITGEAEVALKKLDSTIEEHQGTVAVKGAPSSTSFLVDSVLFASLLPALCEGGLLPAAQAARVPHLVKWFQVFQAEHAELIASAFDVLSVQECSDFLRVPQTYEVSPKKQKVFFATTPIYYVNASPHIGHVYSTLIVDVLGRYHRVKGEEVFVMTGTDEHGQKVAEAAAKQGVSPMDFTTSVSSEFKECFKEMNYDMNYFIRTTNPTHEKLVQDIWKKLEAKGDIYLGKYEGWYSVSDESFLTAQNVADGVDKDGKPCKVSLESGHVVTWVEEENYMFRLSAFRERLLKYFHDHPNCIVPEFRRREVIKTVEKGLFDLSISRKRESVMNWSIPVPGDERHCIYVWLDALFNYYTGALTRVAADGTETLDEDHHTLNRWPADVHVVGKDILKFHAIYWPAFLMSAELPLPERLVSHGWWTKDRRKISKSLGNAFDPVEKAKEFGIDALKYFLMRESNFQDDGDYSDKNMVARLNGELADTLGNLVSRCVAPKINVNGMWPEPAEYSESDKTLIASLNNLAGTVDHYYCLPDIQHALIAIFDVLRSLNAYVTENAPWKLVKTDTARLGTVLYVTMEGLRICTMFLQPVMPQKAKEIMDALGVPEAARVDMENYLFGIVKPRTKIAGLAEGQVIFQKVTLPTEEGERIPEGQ
The assay is described as follows: Leishmania donovani Methionine tRNA synthetase (LdMetRS):v7. Dose response assay. It counts as functional. More on the design: conc 80 nM, time 150 minutes.

For the compound `Cn1ncc2c(NCCS(C)(=O)=O)nc(Nc3ccc(F)c(F)c3)nc21`, the PXC50 was below 4 (MAX_EFFECT 19.95249406), below 4 (MAX_EFFECT 30.90128755) and below 4 (MAX_EFFECT 33.0754352).

Take `OCCNc1nc(Nc2cccc(C(F)(F)F)c2)nc2ccsc12`: the PXC50 was below 4 (MAX_EFFECT 27.65957447), below 4 (MAX_EFFECT 37.44493392) and below 4 (MAX_EFFECT 44.00826446).

Turning to `OCCNc1ccnc(Nc2cccc(F)c2)n1`, the PXC50 (MAX_EFFECT 29.67244701) was below 4, the PXC50 (MAX_EFFECT 30.83700441) is below 4 and the PXC50 (MAX_EFFECT 32.02479339) was below 4.

As to `Cc1nc(-c2cc(Cl)c3c(c2)CC(CN)O3)c[nH]1` (stereo unspecified), the PXC50 runs as follows: (MAX_EFFECT 32.65306122) below 4; (MAX_EFFECT 37.68115942) below 4; (MAX_EFFECT 41.5061296) below 4.

As to `Cn1ncc2c(NCCn3cccn3)nc(Nc3ccc(F)c(F)c3)nc21`, the PXC50 is, setting by setting: (MAX_EFFECT 33.72921615) below 4; (MAX_EFFECT 37.33905579) below 4; (MAX_EFFECT 41.9729207) below 4.

In the case of `NC1CCN(C2CCN(c3ccc(-c4ccco4)cc3)CC2)CC1`, the PXC50 is, setting by setting: (MAX_EFFECT 34.50087566) below 4; (MAX_EFFECT 44.89795918) below 4; (MAX_EFFECT 51.44927536) below 4.

For the compound `OCCNc1nc(Nc2ccc(F)c(F)c2)nc2[nH]ncc12`, the PXC50 stood at 5.11 (BOTTOM 3.46805435, HILLSLOPE 2.296919563, MAX_EFFECT 68.49315068, TOP 65.56498053); 5.22 (BOTTOM 8.366568489, HILLSLOPE 1.390922894, MAX_EFFECT 66.79316888, TOP 71.6605159); 5.31 (BOTTOM -5.242433447, HILLSLOPE 1.269255479, MAX_EFFECT 62.45283019, TOP 64.77487353).

As for `Nc1cc2c(nn1)CCN(C(=O)c1csc(-c3cccs3)n1)C2`, the PXC50 by setting is: (MAX_EFFECT 19.04761905) below 4; (MAX_EFFECT 19.56521739) below 4; (MAX_EFFECT 20.14010508) below 4.

In the case of `FC1(F)CCN(Cc2cccnc2)CC12CCN(c1ccccc1)C2` (stereo unspecified), the PXC50 (BOTTOM -4.019199092, HILLSLOPE 0.87851595, MAX_EFFECT 63.88888889, TOP 104.3685566) was 4.25; the PXC50 (BOTTOM -4.110370477, HILLSLOPE 0.854311737, MAX_EFFECT 59.79202773, TOP 100.0) is 4.27; the PXC50 (BOTTOM -6.339797733, HILLSLOPE 0.853335904, MAX_EFFECT 59.06040268, TOP 100.0) was determined as 4.22; the PXC50 (MAX_EFFECT 7.101727447) is below 4; the PXC50 (MAX_EFFECT 13.23763955) was below 4.

Turning to `OCCCNc1nccc(Nc2cccc(F)c2)n1`, the PXC50 by setting is: (MAX_EFFECT 2.056074766) below 4; (MAX_EFFECT 11.40142518) below 4; (MAX_EFFECT 18.45493562) below 4.

Take `Cn1ncc2c(NCCO)nc(Nc3cccc(C(F)(F)F)c3)nc21`: the PXC50 is, setting by setting: (MAX_EFFECT 33.39622642) below 4; (MAX_EFFECT 39.26940639) below 4; (MAX_EFFECT 40.60721063) below 4.

Turning to `COC(=O)CNC(=O)c1cccc(C(=O)N(C)c2ccccc2)c1`, the PXC50 (MAX_EFFECT 1.22591944) was below 4, the PXC50 (MAX_EFFECT 1.449275362) was below 4 and the PXC50 (MAX_EFFECT -3.401360544) was below 4.

With `OCCNc1nc(Nc2cccc(F)c2)nc2ccsc12`, the PXC50 was found to be 4.42 (BOTTOM 3.044431964, HILLSLOPE 0.890140098, MAX_EFFECT 69.62809917, TOP 98.77893837); 4.37 (BOTTOM -0.299639933, HILLSLOPE 0.74457476, MAX_EFFECT 65.18375242, TOP 100.0); 4.73 (BOTTOM -0.909696564, HILLSLOPE 1.048927528, MAX_EFFECT 68.28193833, TOP 78.21382142).

On to `Cc1nc(Cc2ccc(F)cc2)cc(C2COCCN2)n1` (stereo unspecified), for which the PXC50 is 4.12 (BOTTOM 2.29407011, HILLSLOPE 1.165905826, MAX_EFFECT 59.72222222, TOP 100.0); 4.05 (BOTTOM 7.218737982, HILLSLOPE 1.406075807, MAX_EFFECT 57.71812081, TOP 100.0); below 4 (MAX_EFFECT 41.7677643).

As to `CCN(CC)c1ccc2ccc(C(=O)N3CCCCO3)cn12`, the PXC50 was 4.06 (BOTTOM -0.620934572, HILLSLOPE 1.091774088, MAX_EFFECT 59.15492958, TOP 100.0); 4.39 (BOTTOM -3.857934484, HILLSLOPE 1.704145188, MAX_EFFECT 56.25, TOP 100.0); below 4 (MAX_EFFECT 43.85964912); below 4 (MAX_EFFECT 47.96296296).

As for `Cn1ncc2c(NCCO)nc(Nc3ccccc3S(N)(=O)=O)nc21`, the PXC50 runs as follows: (MAX_EFFECT 2.127659574) below 4; (MAX_EFFECT 3.652968037) below 4; (MAX_EFFECT 13.39622642) below 4.

(Values after ChEMBL document CHEMBL3988442, “University of Dundee, Small-Polar-MMV Screening Library” (2021).)
